# Results from publication PMC5540273 (PLoS ONE, 2017).
# Like-named read-outs stand apart in the source and are kept apart here.
# Experiments:
# FYN = settings: concentration: 1 μM,replicates: in singlicate; n = 1
# GAK = settings: concentration: 1 μM,replicates: in singlicate; n = 1
# GCN2(Kin.Dom.2,S808G) = system: T1, GCN2(Kin.Dom.2,S808G); settings: concentration: 1 μM,replicates: in singlicate; n = 1
# T1 construct: gene EIF2AK4
# GRK1 = settings: concentration: 1 μM,replicates: in singlicate; n = 1
# GRK2 = system: T2, GRK2; settings: concentration: 1 μM,replicates: in singlicate; n = 1
# T2 construct: gene ADRBK1
# GRK3 = system: T3, GRK3; settings: concentration: 1 μM,replicates: in singlicate; n = 1
# T3 construct: gene ADRBK2
# GRK4 = settings: concentration: 1 μM,replicates: in singlicate; n = 1
# GRK7 = settings: concentration: 1 μM,replicates: in singlicate; n = 1
# GSK3A = settings: concentration: 1 μM,replicates: in singlicate; n = 1
# GSK3B = settings: n = 1
# HASPIN = system: T4, HASPIN; settings: concentration: 1 μM,replicates: in singlicate; n = 1
# T4 construct: gene GSG2
# HCK = settings: concentration: 1 μM,replicates: in singlicate; n = 1
# HIPK1 = settings: concentration: 1 μM,replicates: in singlicate; n = 1
# HIPK2 = settings: concentration: 1 μM,replicates: in singlicate; n = 1
# HIPK3 = settings: concentration: 1 μM,replicates: in singlicate; n = 1
# HIPK4 = settings: concentration: 1 μM,replicates: in singlicate; n = 1
# HPK1 = settings: concentration: 1 μM,replicates: in singlicate; n = 1
# HUNK = settings: concentration: 1 μM,replicates: in singlicate; n = 1
# ICK = settings: concentration: 1 μM,replicates: in singlicate; n = 1
# IGF1R = settings: concentration: 1 μM,replicates: in singlicate; n = 1
# [1] = concentration: 1 μM,replicates: in singlicate
# 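Further: KINOMEscan kinase panel screen.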
smiles,measurement,setting,value
C[C@@H](Oc1cc(-n2cnc3cc(-c4cnn(C)c4)ccc32)sc1C(N)=O)c1ccccc1Cl [GSK580432],%Inh,FYN,47%
same,%Inh,GAK,95.3%
same,%Inh,"GCN2(Kin.Dom.2,S808G)",99.2%
same,%Inh,GRK1,4%
same,%Inh,GRK2,38%
same,%Inh,GRK3,0%
same,%Inh,GRK4,85%
same,%Inh,GRK7,0%
same,%Inh,GSK3A,0%
same,%Inh,GSK3B; [1],0%
same,%Inh,HASPIN,0%
same,%Inh,HCK,64%
same,%Inh,HIPK1,20%
same,%Inh,HIPK2,0%
same,%Inh,HIPK3,4%
same,%Inh,HIPK4,1%
same,%Inh,HPK1,91.3%
same,%Inh,HUNK,0%
same,%Inh,ICK,0%
same,%Inh,IGF1R,0%
CN(c1ccccc1CNc1nc(Nc2ccc3c(c2)CC(=O)N3)ncc1C(F)(F)F)S(C)(=O)=O,%Inh,FYN,0%
same,%Inh,GAK,45%
same,%Inh,"GCN2(Kin.Dom.2,S808G)",0%
same,%Inh,GRK1,12%
same,%Inh,GRK2,0%
same,%Inh,GRK3,0%
same,%Inh,GRK4,7%
same,%Inh,GRK7,47%
same,%Inh,GSK3A,64%
same,%Inh,GSK3B; [1],0%
same,%Inh,HASPIN,0%
same,%Inh,HCK,3%
same,%Inh,HIPK1,83%
same,%Inh,HIPK2,80%
same,%Inh,HIPK3,64%
same,%Inh,HIPK4,89%
same,%Inh,HPK1,76%
same,%Inh,HUNK,0%
same,%Inh,ICK,0%
same,%Inh,IGF1R,88%
CCN1CCN(CCCC(=O)Nc2n[nH]c3nc(-c4ccc(O)cc4)c(Br)cc23)CC1 [SB-731579],%Inh,FYN,4%
same,%Inh,GAK,0%
same,%Inh,"GCN2(Kin.Dom.2,S808G)",0%
same,%Inh,GRK1,0%
same,%Inh,GRK2,0%
same,%Inh,GRK3,25%
same,%Inh,GRK4,21%
same,%Inh,GRK7,0%
same,%Inh,GSK3A,99.5%
same,%Inh,GSK3B; 1 µM,98.5%
same,%Inh,HASPIN,0%
same,%Inh,HCK,0%
same,%Inh,HIPK1,75%
same,%Inh,HIPK2,57%
same,%Inh,HIPK3,0%
same,%Inh,HIPK4,0%
same,%Inh,HPK1,8%
same,%Inh,HUNK,0%
same,%Inh,ICK,93.3%
same,%Inh,IGF1R,0%
Cc1ccc(Nc2ccnc(Nc3ccc4c(c3)CS(=O)(=O)C4)n2)cc1O.Cl [GW579362],%Inh,FYN,97.9%
same,%Inh,GAK,87%
same,%Inh,"GCN2(Kin.Dom.2,S808G)",98.4%
same,%Inh,GRK1,2%
same,%Inh,GRK2,0%
same,%Inh,GRK3,22%
same,%Inh,GRK4,82%
same,%Inh,GRK7,0%
same,%Inh,GSK3A,63%
same,%Inh,GSK3B; [1],23%
same,%Inh,HASPIN,0%
same,%Inh,HCK,90%
same,%Inh,HIPK1,26%
same,%Inh,HIPK2,0%
same,%Inh,HIPK3,28%
same,%Inh,HIPK4,44%
same,%Inh,HPK1,62%
same,%Inh,HUNK,8%
same,%Inh,ICK,28%
same,%Inh,IGF1R,56%
CNC(=O)c1ccccc1Nc1nc(Nc2cccc(CS(C)(=O)=O)c2)ncc1C.O=CO [GSK1520489],%Inh,FYN,98.9%
same,%Inh,GAK,94.7%
same,%Inh,"GCN2(Kin.Dom.2,S808G)",100%
same,%Inh,GRK1,8%
same,%Inh,GRK2,0%
same,%Inh,GRK3,100%
same,%Inh,GRK4,85%
same,%Inh,GRK7,40%
same,%Inh,GSK3A,25%
same,%Inh,GSK3B; [1],34%
same,%Inh,HASPIN,52%
same,%Inh,HCK,99.2%
same,%Inh,HIPK1,93.5%
same,%Inh,HIPK2,88%
same,%Inh,HIPK3,92.7%
same,%Inh,HIPK4,97.2%
same,%Inh,HPK1,96.8%
same,%Inh,HUNK,0%
same,%Inh,ICK,20%
same,%Inh,IGF1R,90.7%
Cc1cccc2c(-c3ccncc3)c(-c3ccc(F)cc3)nn12.Cl [GW461487],%Inh,FYN,4%
same,%Inh,GAK,67%
same,%Inh,"GCN2(Kin.Dom.2,S808G)",1%
same,%Inh,GRK1,0%
same,%Inh,GRK2,0%
same,%Inh,GRK3,21%
same,%Inh,GRK4,100%
same,%Inh,GRK7,0%
same,%Inh,GSK3A,12%
same,%Inh,GSK3B; [1],10%
same,%Inh,HASPIN,2%
same,%Inh,HCK,0%
same,%Inh,HIPK1,0%
same,%Inh,HIPK2,0%
same,%Inh,HIPK3,19%
same,%Inh,HIPK4,0%
same,%Inh,HPK1,28%
same,%Inh,HUNK,5%
same,%Inh,ICK,0%
same,%Inh,IGF1R,0%
Cn1ccc2ncnc(Oc3ccc(NC(=O)Nc4cncc(C(F)(F)F)c4)c(Cl)c3)c21,%Inh,FYN,0%
same,%Inh,GAK,0%
same,%Inh,"GCN2(Kin.Dom.2,S808G)",0%
same,%Inh,GRK1,4%
same,%Inh,GRK2,0%
same,%Inh,GRK3,0%
same,%Inh,GRK4,11%
same,%Inh,GRK7,0%
same,%Inh,GSK3A,0%
same,%Inh,GSK3B; [1],0%
same,%Inh,HASPIN,0%
same,%Inh,HCK,14%
same,%Inh,HIPK1,10%
same,%Inh,HIPK2,0%
same,%Inh,HIPK3,0%
same,%Inh,HIPK4,0%
same,%Inh,HPK1,0%
same,%Inh,HUNK,0%
same,%Inh,ICK,0%
same,%Inh,IGF1R,0%
CS(=O)(=O)Nc1ccc(-c2ccnc3[nH]ccc23)cc1 [GSK993273],%Inh,FYN,0%
same,%Inh,GAK,26%
same,%Inh,"GCN2(Kin.Dom.2,S808G)",0%
same,%Inh,GRK1,18%
same,%Inh,GRK2,0%
same,%Inh,GRK3,22%
same,%Inh,GRK4,71%
same,%Inh,GRK7,76%
same,%Inh,GSK3A,0%
same,%Inh,GSK3B; [1],17%
same,%Inh,HASPIN,78%
same,%Inh,HCK,0%
same,%Inh,HIPK1,56%
same,%Inh,HIPK2,8%
same,%Inh,HIPK3,73%
same,%Inh,HIPK4,34%
same,%Inh,HPK1,38%
same,%Inh,HUNK,0%
same,%Inh,ICK,6%
same,%Inh,IGF1R,2%
